Experimental data reported in PubChem BioAssay AID624330 (Southern Research Specialized Biocontainment Screening …, 2012).
In all, about 340,000 compounds went through this assay and about 2,100 (0.62%) were called active. The list is a sample of the results. Results with a measured potency or affinity are listed apart. Unmarked numbers belong to inactive results.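 Rule for the calls: active = first-screen hits whose inhibition reached a set limit at any dose in the follow-up dose series; inconclusive = inhibition above the set first-screen limit but never retested; inactive = the rest.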

These molecules were tested against Rac GTPase-activating protein 1 (Homo sapiens) (UniProt Q9H0H5) (assay: MgcRacGAP GTPase-activating activity inhibitors, confirmation, biochemical, ADP Hunter fluorescence, primary and confirmatory (AID 624330;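 note: fluorescence reports GDP produced by GAP-driven GTP hydrolysis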)). Conditions: MgcRacGAP-stimulated Rac1 GTP hydrolysis, at 30 µM, stronger effect = higher value, GST-tagged Rac1 F28L mutant substrate.
Chain of Rac GTPase-activating protein 1 (Homo sapiens) (Q9H0H5 whole entry, looked up): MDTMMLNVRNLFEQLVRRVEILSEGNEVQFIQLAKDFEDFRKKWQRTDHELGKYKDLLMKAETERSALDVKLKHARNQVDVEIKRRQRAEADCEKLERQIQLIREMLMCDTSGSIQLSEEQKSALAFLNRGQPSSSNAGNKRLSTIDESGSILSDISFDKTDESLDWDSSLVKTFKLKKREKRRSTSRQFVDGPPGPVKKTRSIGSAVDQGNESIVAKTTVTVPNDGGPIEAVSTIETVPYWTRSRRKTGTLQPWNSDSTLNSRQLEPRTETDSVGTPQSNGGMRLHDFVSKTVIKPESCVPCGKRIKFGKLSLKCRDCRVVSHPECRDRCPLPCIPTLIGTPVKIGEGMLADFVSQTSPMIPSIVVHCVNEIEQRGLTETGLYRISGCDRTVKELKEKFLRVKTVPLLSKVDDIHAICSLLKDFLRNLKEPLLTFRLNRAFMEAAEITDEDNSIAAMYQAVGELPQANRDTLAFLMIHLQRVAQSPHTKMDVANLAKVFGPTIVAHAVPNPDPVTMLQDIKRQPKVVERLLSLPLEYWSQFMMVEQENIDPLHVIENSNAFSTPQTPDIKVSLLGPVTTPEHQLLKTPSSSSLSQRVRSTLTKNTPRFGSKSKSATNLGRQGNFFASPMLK
With CCOc1cc(CNCC2CCCO2)cc(Br)c1OCC(N)=O (configuration not stated) the inhibition was 3.03%. For CCn1ncc(CN2CCN(C(=O)Nc3ccccc3C(=O)OC)CC2)c1C, the inhibition was 6.62%. O=C(Cn1ncn2c(cc3ccccc32)c1=O)NCCCc1ccccc1 was tested, and the inhibition was 1.38%. CC(C)(C)NC(=O)CN1C(=O)/C(=C/c2ccccc2)SC1=S gave an inhibition of 9.16%. Molecule CCC(Cc1ccccc1)NC(=O)CCc1ccccc1 (configuration not stated) has an inhibition of 7.57%. O=C(OCN1C(=O)C(=O)c2ccccc21)c1ccc(Cl)cc1 gave an inhibition of 7.35%. CCCCn1c(N)c(N(Cc2ccccc2OC)C(=O)COc2ccc(F)cc2Cl)c(=O)[nH]c1=O gave an inhibition of 4.08%. In the case of CCOC(=O)C1=C(COC(=O)/C=C/c2ccc(OCC)c(OC)c2)NC(=O)NC1C (configuration not stated), the inhibition is reported as 9.47%. For CCOC(=O)C1=C(COC(=O)/C=C/c2ccc(OC)c(OC)c2)NC(=O)NC1C (configuration not stated), the inhibition was -0.71%. For COc1ccc(-c2cc(C3CCN(Cc4cccc(C(F)(F)F)c4)CC3)[nH]n2)cc1, the inhibition was 9.81%. CC(C)c1ccc2nc(NC(=O)C3CC3)sc2c1 was tested, and the inhibition was 9.94%. COc1ccccc1NC(=O)c1ccccc1S(=O)(=O)c1ccc([N+](=O)[O-])cc1 was tested, and the inhibition was 11.4%. For c1ccc(Nc2ccccn2)cc1, the inhibition was 1.32%. With c1ccc(Nc2cccc(Nc3ccccc3)n2)cc1 the inhibition was 16.6%. With Cc1ccc(NC(=O)CSc2ccc3c(c2)OCCO3)c(O)c1 the inhibition was 8.94%. In the case of CC(=O)c1ccc(N2CCN(C(=O)COc3ccc4c(c3)CCC4)CC2)cc1, the inhibition is reported as 5.57%. Work on O=C(O)c1ccc2c(c1)S(=O)(=O)c1cc(N3CCN(c4cnccn4)CC3)ccc1C2=O yielded an inhibition of 13.8%. With O=C(Cn1[nH]c(=O)c2ccccc2c1=O)NC1CCN(Cc2ccccc2)CC1 the inhibition was 5.55%. With COc1cc(C)c(S(=O)(=O)N2CCCC2)cc1C(C)C the inhibition was 3.94%. Work on COc1cc(C)c(-c2cc(C(=O)O)c(C)o2)cc1C(C)C yielded an inhibition of 8.02%. For Nc1ccc2c(=O)[nH][nH]c(=O)c2c1, the inhibition was 3.77%. For Nc1ccc2c(c1)[nH]c(=O)c1ccccc12, the inhibition was 21.4%. Molecule C[C@H](CO)N1C[C@H](C)[C@@H](CN(C)S(=O)(=O)c2cccs2)Oc2ccc(NC(=O)NC3CCCCC3)cc2C1=O has an inhibition of 3.35%. For Cn1ccnc1Sc1nc2c(c(=O)n(C)c(=O)n2C)n1C, the inhibition was 1.94%. Work on COc1cc(C(=O)Nc2cccc(S(=O)(=O)N3CCCC3)c2)c([N+](=O)[O-])cc1OC yielded an inhibition of 4.7%. S=c1[nH]nc2nnc3ccccc3n12 gave an inhibition of 17.6%. Work on Cn1c(=S)[nH]c2ccccc21 yielded an inhibition of 11.4%. In the case of COc1cc(NC(=O)c2cccc(F)c2)cc(OC)c1OC, the inhibition is reported as 8.45%. With C=CCn1c2ccccc2c2n[nH]c(=S)nc21 the inhibition was 3.05%. COCCNC(=O)c1c[nH]c2ccc(S(=O)(=O)N3CCC4(CC3)OCCO4)cc2c1=O showed an inhibition of 10.7%. Cc1ccc(N=C2CCCCCN2C)c(C#N)c1 showed an inhibition of 3.58%. For N#Cc1ccccc1N=C1CCCN1Cc1ccccc1, the inhibition was 16.7%. CCc1ccc(OCC(O)Cn2c(N3CCCCC3)nc3c2c(=O)[nH]c(=O)n3C)cc1 (configuration not stated) gave an inhibition of -4.27%. In the case of O=C(Nc1ccccc1Cl)Oc1ccc(Cl)cc1Cl, the inhibition is reported as 9.61%. Work on O=C(Nc1ccccc1Cl)OCC#CCOC(=O)Nc1ccccc1Cl yielded an inhibition of 11%. C[C@@H]1CN([C@@H](C)CO)C(=O)CCCn2nncc2CO[C@H]1CN(C)C(=O)Nc1ccc(N2CCCCC2)cc1 showed an inhibition of 11.5%. For O=C(CCN1C(=O)/C(=C/c2ccccc2Cl)SC1=S)NN1CCOCC1, the inhibition was 4.7%. Cn1nccc1NC(=O)Nc1cccc(Cl)c1Cl gave an inhibition of 2.52%. In the case of CC(C)(C)c1nnc(N/N=C/c2ccccc2)n(N)c1=O, the inhibition is reported as 8.65%. Molecule CC(C)(C)c1nnc(N/N=C/c2ccc(Br)cc2)n(N)c1=O has an inhibition of 9.58%. CCOc1ccc(NC(=O)CN(C)C(=O)c2cn(-c3ccc(F)cc3)nc2-c2cccc(OC)c2)cc1OCC showed an inhibition of 0.09%. In the case of CC(OC(=O)/C=C/c1ccccc1)C(=O)Nc1ccc2c(c1)OCCO2 (configuration not stated), the inhibition is reported as 9.16%. O=C(NCCc1nc2ccccc2[nH]1)Nc1ccccc1 showed an inhibition of 8.22%. Work on COc1cccc(C(=O)Nc2cccc(NC(C)=O)c2)c1 yielded an inhibition of 10.6%. COc1ccc(NC(=O)c2cccc(Oc3ccccc3)c2)cn1 gave an inhibition of 4.7%. For NS(=O)(=O)c1cccc(NC(=O)c2cccc(-c3ccc(O)cc3)c2)c1, the inhibition was 12.5%. COc1ccc(NC(=O)c2cc(OC)c(OC)c(OC)c2)cn1 was tested, and the inhibition was 7.64%. CCOc1ccc(N(C(C)C(=O)Nc2ccc(OC)cc2)S(C)(=O)=O)cc1 (configuration not stated) was tested, and the inhibition was 9.57%. Cc1ccc(NC(=O)COC(=O)c2cc(Cl)ccc2[N+](=O)[O-])cc1 gave an inhibition of 9%. O=C(c1c(O)cc(O)cc1O)C1c2c(cc(O)c3c2O[C@H](c2ccc(O)cc2)[C@@H](O)C3)OC1c1ccc(O)cc1 (some centres not stated) gave an inhibition of 12.8%. Work on O=C1c2c(O)cc(O)cc2O[C@H](c2ccc(O)c(O)c2)[C@H]1O yielded an inhibition of 13.3%. With COc1cc2c3c([nH]c2cc1F)C(=O)NCC3 the inhibition was 9.04%. O=[N+]([O-])c1cccc(CSc2nc3ccccc3[nH]2)c1 showed an inhibition of 3.52%. For CCN(CC(=O)Nc1cc(Cl)ccc1C)C(=O)COc1ccccc1F, the inhibition was -0.45%. In the case of Cc1ccc(N/N=C/c2ccc(N3CCOCC3)cc2)cc1C, the inhibition is reported as 24.2%. For Clc1ccc(/C=N/Nc2ccccn2)cc1, the inhibition was 11.1%. In the case of C=CCOc1ccc(/C=N/Nc2ccccn2)cc1OC, the inhibition is reported as 9.55%. COc1cc(/C=N/Nc2ccccn2)ccc1OCC(C)C showed an inhibition of 1.63%. C(=N\n1cnnc1)/c1ccc(N2CCOCC2)cc1 showed an inhibition of 8.48%. Brc1ccc(/C=N/Nc2ccccn2)cc1 was tested, and the inhibition was 10.9%. Work on CCCOc1ccc(/C=N/Nc2ccccn2)cc1OC yielded an inhibition of 13.1%. With CCOc1ccc(/C=N/Nc2ccccn2)cc1OC the inhibition was 6.25%.
